Drawing on PubChem BioAssay (EPA / NIEHS), this text covers outcome and AC50 for four molecules.

Active and inactive are the calls of the source. The calls were made as follows: active = hit-call score of the fitted dose curve at least 0.9, where 1 is the maximum; inactive = score below 0.9.

What all share (conditions): mRNA level, 48 h; actives raise or lower the signal
Read-out in assay [1]: JUN Transcription Factor, JUN (gene 3725)
The assay is described as follows: LTEA_HepaRG_JUN: Life Technologies and Expression Analysis (LTEA) Assay for JUN Transcription Factor using HepaRG (AID 2283513). The procedure, abridged: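 Read-out is JUN transcript level by TaqMan qRT-PCR, normalized to ACTB, GAPDH and POLR2A, after 48 h chemical treatment of HepaRG cells. Concentration-response spanned eight half-log points up to 100 uM in 0.5% DMSO.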

Read-out in assay [2]: Lipase C (LIPC), LIPC (gene 3990)
The assay is described as follows: LTEA_HepaRG_LIPC: Life Technologies and Expression Analysis (LTEA) Assay for Lipase C (LIPC) using HepaRG (AID 2283514). In short, it runs like this:
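HepaRG, 48 h exposure, 8-pt half-log series from 100 uM in 0.5% DMSO, duplicates. Readout: LIPC mRNA by Fluidigm qRT-PCR, housekeeping-normalized (ACTB/GAPDH/POLR2A). Gain or loss fitted bidirectionally against DMSO baseline.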

Read-out in assay [3]: Lipoprotein lipase (LPL), LPL (gene 4023)
The assay is described as follows: LTEA_HepaRG_LPL: Life Technologies and Expression Analysis (LTEA) Assay for Lipoprotein lipase (LPL) using HepaRG (AID 2283515). In short, it runs like this:
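HepaRG, 48 h exposure, 8-pt half-log dilutions from 100 uM, 0.5% DMSO vehicle, duplicates; qRT-PCR (Fluidigm array) of LPL mRNA vs housekeeping genes; bidirectional curve fit relative to DMSO baseline.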

Read-out in assay [4]: MicroRNA 122 (MIR122), gene 406906
Put plainly: LTEA_HepaRG_MIR122: Life Technologies and Expression Analysis (LTEA) Assay for MicroRNA 122 (MIR122) using HepaRG (AID 2283516). Also: the transcript read is the microRNA miR-122. In short, it runs like this: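 Human liver HepaRG cultures receive test chemicals for 48 h at eight half-log concentrations from 100 uM. Expression is quantified by qRT-PCR with ACTB/GAPDH/POLR2A normalization and fitted bidirectionally against 0.5% DMSO.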

Read-out in a further assay: MYC, MYC (gene 4609)
Put plainly: LTEA_HepaRG_MYC: Life Technologies and Expression Analysis (LTEA) Assay for MYC using HepaRG (AID 2283518). The procedure, abridged:
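Expression changes were scored by TaqMan qRT-PCR with ACTB, GAPDH and POLR2A normalization. Cultures in serum-free induction medium received duplicate 8-point concentration series, highest 100 uM, for 48 h; DMSO (0.5%) served as baseline.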

Read-out in assay [5]: matrix metalloproteinase-3 (MMP3), MMP3 (gene 4314)
Put plainly: LTEA_HepaRG_MMP3: Life Technologies and Expression Analysis (LTEA) Assay for matrix metalloproteinase-3 (MMP3) using HepaRG (AID 2283519). In short, it runs like this: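 qRT-PCR read-out of MMP3 mRNA (normalised to three housekeeping genes) in HepaRG liver cells after 48 h chemical exposure; 8-point half-log series, top 100 uM, 0.5% DMSO vehicle. Bidirectional curve fitting against DMSO baseline.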

Read-out in assay [6]: Paternally Expressed 10 (PEG10), PEG10 (gene 23089)
Put plainly: LTEA_HepaRG_PEG10: Life Technologies and Expression Analysis (LTEA) Assay for Paternally Expressed 10 (PEG10) using HepaRG (AID 2283520).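 As to AC50: differentiated HepaRG human liver cells in serum-free induction medium with 0.5% DMSO; PEG10 transcript by qRT-PCR normalised to ACTB GAPDH and POLR2A.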 The procedure, abridged: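 Human HepaRG cultures are dosed for 48 h across an eight-point half-log series starting at 100 uM, with 0.5% DMSO as vehicle and baseline. Gain or loss of PEG10 transcript is measured by qRT-PCR and fitted in both directions.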

Read-out in assay [7]: Nuclear factor NF-kappa-B p105 subunit (Homo sapiens) (UniProt P19838)
The assay is described as follows: LTEA_HepaRG_NFKB1: Life Technologies and Expression Analysis (LTEA) Assay for Nuclear Factor Kappa B Subunit 1 (NFKB1) using HepaRG (AID 2283521).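 Also: differentiated human HepaRG liver cells in serum-free induction medium.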 In short, it runs like this: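 NFKB1 transcript was measured by TaqMan qRT-PCR on Fluidigm arrays, normalised to three housekeeping genes and fitted in both directions against 0.5% DMSO. HepaRG cells were dosed in duplicate for 48 h in serum-free induction medium, eight half-log steps from 100 uM.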

Read-out in assay [8]: Protein phosphatase 2A (PPP2R4), PTPA (gene 5524)
Put plainly: LTEA_HepaRG_PPP2R4: Life Technologies and Expression Analysis (LTEA) Assay for Protein phosphatase 2A (PPP2R4) using HepaRG (AID 2283522). In short, it runs like this: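 Cells were plated, cultured 48 h, switched to serum-free induction medium, then dosed for 48 h (8 points, max 100 uM, 0.5% DMSO). RNA was isolated and PPP2R4 expression measured by TaqMan qRT-PCR.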

Read-out in assay [9]: Pyruvate Dehydrogenase Kinase 4 (PDK4), PDK4 (gene 5166)
Put plainly: LTEA_HepaRG_PDK4: Life Technologies and Expression Analysis (LTEA) Assay for Pyruvate Dehydrogenase Kinase 4 (PDK4) using HepaRG (AID 2283525). In short, it runs like this:
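HepaRG (human liver line), 48 h chemical exposure, 8-pt half-log CRC top 100 uM, 0.5% DMSO vehicle, duplicates. Readout: TaqMan qRT-PCR of PDK4 mRNA, housekeeping-normalized; gain/loss fit relative to DMSO baseline.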

Read-out in assay [10]: NAD(P)H dehydrogenase [quinone] 1 (NQO1), NQO1 (gene 1728)
The assay is described as follows: LTEA_HepaRG_NQO1: Life Technologies and Expression Analysis (LTEA) Assay for NAD(P)H dehydrogenase [quinone] 1 (NQO1) using HepaRG (AID 2283526). The procedure, abridged:
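Transcript induction or suppression is quantified by qRT-PCR in human HepaRG liver cells dosed for 48 hours. Eight half-log concentrations topping at 100 uM are used, with 0.5% DMSO as vehicle and baseline.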

Read-out in assay [11]: Nuclear factor erythroid 2-related factor 2 (Homo sapiens) (UniProt Q16236)
The assay is described as follows: LTEA_HepaRG_NFE2L2: Life Technologies and Expression Analysis (LTEA) Assay for Nuclear factor erythroid 2-related factor 2 (NFE2L2) Transcription Factor using HepaRG (AID 2283527). The procedure, abridged:
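HepaRG, 48 h dosing, 8-pt half-log series from 100 uM in 0.5% DMSO, duplicates. Read-out: NFE2L2 mRNA by qRT-PCR (ACTB/GAPDH/POLR2A normalization). Bidirectional curve fit vs DMSO baseline.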

Read-out in assay [12]: succinate dehydrogenase complex iron sulfur subunit B (SDHB), SDHB (gene 6390)
Put plainly: LTEA_HepaRG_SDHB: Life Technologies and Expression Analysis (LTEA) Assay for succinate dehydrogenase complex iron sulfur subunit B (SDHB) using HepaRG (AID 2283528). The procedure, abridged:
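SDHB transcript level read by TaqMan qRT-PCR, housekeeping-normalised (ACTB, GAPDH, POLR2A), after 48 h chemical treatment of plated HepaRG cells; eight concentrations top 100 uM, half-log steps, 0.5% DMSO, duplicates; fitted both directions against DMSO.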

Read-out in assay [13]: Signal transducer and activator of transcription 3 (Homo sapiens) (UniProt P40763)
Put plainly: LTEA_HepaRG_STAT3: Life Technologies and Expression Analysis (LTEA) Assay for Signal transducer and activator of transcription (STAT3) using HepaRG (AID 2283529). In short, it runs like this:
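HepaRG, 48 h exposure, 8-pt half-log series (top 100 uM), 0.5% DMSO vehicle, duplicates. Readout: STAT3 transcript by Fluidigm qRT-PCR, housekeeping-normalized; bidirectional fit vs DMSO baseline.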

Read-out in assay [14]: solute carrier (SLCO1B1), SLCO1B1 (gene 10599)
Put plainly: LTEA_HepaRG_SLCO1B1: Life Technologies and Expression Analysis (LTEA) Assay for solute carrier (SLCO1B1) using HepaRG (AID 2283530). In short, it runs like this: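 Human HepaRG cultures treated for 48 h with an eight-concentration half-log series topping at 100 uM; SLCO1B1 measured by qRT-PCR and fitted bidirectionally relative to DMSO.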

Read-out in assay [15]: sulfotransferase 2A1 (SULT2A1), SULT2A1 (gene 6822)
The assay is described as follows: LTEA_HepaRG_SULT2A1: Life Technologies and Expression Analysis (LTEA) Assay for sulfotransferase 2A1 (SULT2A1) using HepaRG (AID 2283531). The procedure, abridged:
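Gene-expression endpoint in a human liver cell line: SULT2A1 mRNA change after 48 h chemical treatment, curves fitted in both directions relative to 0.5% DMSO vehicle. Concentrations spanned eight half-log steps from 100 uM.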

Read-out in assay [16]: Transforming Growth Factor (TGFA), TGFA (gene 7039)
Put plainly: LTEA_HepaRG_TGFA: Life Technologies and Expression Analysis (LTEA) Assay for Transforming Growth Factor (TGFA) using HepaRG (AID 2283532). In short, it runs like this: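 qRT-PCR read-out of TGFA transcript, normalized to three housekeeping genes, fitted bidirectionally against 0.5% DMSO baseline. Human HepaRG cultures received chemicals for 48 h at eight half-log concentrations, top 100 uM.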

Read-out in assay [17]: matrix metalloproteinase-10 (MMP10), MMP10 (gene 4319)
The assay is described as follows: LTEA_HepaRG_MMP10: Life Technologies and Expression Analysis (LTEA) Assay for matrix metalloproteinase-10 (MMP10) using HepaRG (AID 2283517). In short, it runs like this:
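Transcript levels come from Fluidigm qRT-PCR normalized to three housekeeping genes, with curves fitted bidirectionally against 0.5% DMSO. Human HepaRG cells were dosed for 48 hours at concentrations up to 100 uM.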

Read-out in assay [18]: Phosphatase and tensin (PTEN), PTEN (gene 5728)
The assay is described as follows: LTEA_HepaRG_PTEN: Life Technologies and Expression Analysis (LTEA) Assay for Phosphatase and tensin (PTEN) using HepaRG (AID 2283523). In short, it runs like this:
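HepaRG, 48 h exposure, 8-pt half-log series from 100 uM top, 0.5% DMSO vehicle, duplicates. Readout: Fluidigm qRT-PCR of PTEN transcript; housekeeping normalization (ACTB, GAPDH, POLR2A). Gain or loss fitted relative to DMSO baseline.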

Read-out in assay [19]: solute carrier (SLC22A1), SLC22A1 (gene 6580)
The assay is described as follows: LTEA_HepaRG_SLC22A1: Life Technologies and Expression Analysis (LTEA) Assay for solute carrier (SLC22A1) using HepaRG (AID 2283524). The procedure, abridged: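 qRT-PCR readout (TaqMan, Fluidigm arrays) of SLC22A1 transcript, normalized to three housekeeping genes; bidirectional curve fit relative to 0.5% DMSO vehicle. Differentiated human HepaRG cells, 48 h chemical exposure, top concentration 100 uM, half-log steps, eight points.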

Chain of Nuclear factor NF-kappa-B p105 subunit (Homo sapiens) (P19838 whole entry, looked up): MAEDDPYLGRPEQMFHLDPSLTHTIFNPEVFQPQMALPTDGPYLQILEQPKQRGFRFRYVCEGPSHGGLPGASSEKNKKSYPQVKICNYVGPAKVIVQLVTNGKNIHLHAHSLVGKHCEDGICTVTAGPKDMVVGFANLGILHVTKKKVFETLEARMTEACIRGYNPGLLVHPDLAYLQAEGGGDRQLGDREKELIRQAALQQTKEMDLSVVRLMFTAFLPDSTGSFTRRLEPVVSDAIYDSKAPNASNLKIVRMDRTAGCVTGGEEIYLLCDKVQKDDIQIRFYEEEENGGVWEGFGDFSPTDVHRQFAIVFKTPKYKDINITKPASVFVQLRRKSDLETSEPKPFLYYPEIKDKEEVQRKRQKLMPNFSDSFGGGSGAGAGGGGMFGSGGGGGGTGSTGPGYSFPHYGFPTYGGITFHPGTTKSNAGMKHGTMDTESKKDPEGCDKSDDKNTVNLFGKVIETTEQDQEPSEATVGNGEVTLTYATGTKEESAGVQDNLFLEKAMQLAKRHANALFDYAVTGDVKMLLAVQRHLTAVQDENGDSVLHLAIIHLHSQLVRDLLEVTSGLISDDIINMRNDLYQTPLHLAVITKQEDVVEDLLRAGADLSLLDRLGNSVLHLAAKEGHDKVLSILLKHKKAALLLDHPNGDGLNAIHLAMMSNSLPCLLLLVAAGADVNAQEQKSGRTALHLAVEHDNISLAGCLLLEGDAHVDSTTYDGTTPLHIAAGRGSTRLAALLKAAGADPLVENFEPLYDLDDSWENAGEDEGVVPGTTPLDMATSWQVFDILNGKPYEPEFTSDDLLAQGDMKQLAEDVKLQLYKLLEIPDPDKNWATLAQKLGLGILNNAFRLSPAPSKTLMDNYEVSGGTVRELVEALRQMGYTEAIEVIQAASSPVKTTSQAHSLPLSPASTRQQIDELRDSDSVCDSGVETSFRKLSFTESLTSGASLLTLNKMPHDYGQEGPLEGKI
Chain of Signal transducer and activator of transcription 3 (Homo sapiens) (P40763 whole entry, looked up): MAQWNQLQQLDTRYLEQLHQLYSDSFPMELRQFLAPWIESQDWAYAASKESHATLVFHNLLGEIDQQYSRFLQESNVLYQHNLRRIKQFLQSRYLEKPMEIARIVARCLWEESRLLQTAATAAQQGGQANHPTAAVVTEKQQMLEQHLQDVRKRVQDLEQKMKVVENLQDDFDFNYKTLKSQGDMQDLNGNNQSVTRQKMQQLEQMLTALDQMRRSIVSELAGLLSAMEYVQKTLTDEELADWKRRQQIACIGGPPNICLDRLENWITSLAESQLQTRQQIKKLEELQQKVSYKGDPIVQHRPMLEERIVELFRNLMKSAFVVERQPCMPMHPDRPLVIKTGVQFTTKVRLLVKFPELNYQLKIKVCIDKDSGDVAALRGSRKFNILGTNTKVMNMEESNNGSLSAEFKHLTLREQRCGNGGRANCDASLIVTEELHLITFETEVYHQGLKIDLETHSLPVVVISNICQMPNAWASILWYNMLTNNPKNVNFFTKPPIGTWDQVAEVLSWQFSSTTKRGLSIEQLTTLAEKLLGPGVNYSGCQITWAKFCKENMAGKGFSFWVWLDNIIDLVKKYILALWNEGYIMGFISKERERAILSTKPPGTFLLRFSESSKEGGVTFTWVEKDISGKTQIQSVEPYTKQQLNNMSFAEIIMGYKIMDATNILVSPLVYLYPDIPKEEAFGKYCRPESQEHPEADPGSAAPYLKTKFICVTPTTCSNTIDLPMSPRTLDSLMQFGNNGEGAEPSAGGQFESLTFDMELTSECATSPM
Chain of Nuclear factor erythroid 2-related factor 2 (Homo sapiens) (Q16236 whole entry, looked up): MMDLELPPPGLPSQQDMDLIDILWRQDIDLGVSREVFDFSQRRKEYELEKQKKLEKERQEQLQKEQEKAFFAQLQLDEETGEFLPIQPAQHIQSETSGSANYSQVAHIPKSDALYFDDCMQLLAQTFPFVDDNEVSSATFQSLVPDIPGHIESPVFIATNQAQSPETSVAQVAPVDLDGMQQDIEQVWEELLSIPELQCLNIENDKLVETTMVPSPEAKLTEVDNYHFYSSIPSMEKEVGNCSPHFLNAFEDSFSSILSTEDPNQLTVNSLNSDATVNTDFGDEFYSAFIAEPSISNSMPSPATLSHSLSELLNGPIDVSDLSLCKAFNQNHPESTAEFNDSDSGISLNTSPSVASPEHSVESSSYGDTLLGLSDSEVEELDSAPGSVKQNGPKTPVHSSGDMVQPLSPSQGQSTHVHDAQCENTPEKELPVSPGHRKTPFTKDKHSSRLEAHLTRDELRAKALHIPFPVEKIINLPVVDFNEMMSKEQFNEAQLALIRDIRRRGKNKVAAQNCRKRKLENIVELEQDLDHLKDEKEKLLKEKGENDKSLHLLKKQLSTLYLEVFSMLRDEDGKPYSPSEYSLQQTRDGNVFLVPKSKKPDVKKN

As for `CN(C)C(=O)Nc1ccc(Cl)cc1`, the outcome in assay [1] was “inactive”; in [2], “inactive”; in [3], “inactive”; in [4], “inactive”; with MYC, MYC (gene 4609) it was “inactive”; in assay [5] it was “inactive”. The outcome in assay [6], in [7], in assay [8], in [9], in assay [10] and in assay [11] was inactive. The result in assay [12], in assay [13], in assay [14], in assay [15] and in assay [16] was inactive.

For the molecule `CCCCCOC(=O)c1ccccc1C(=O)OCCCCC`, the outcome in assay [1] was “inactive”; in assay [2], “inactive”; in assay [4], “inactive”; in [17], “inactive”; in the assay with MYC, MYC (gene 4609), “inactive”; in [5] it was “inactive”. For the same molecule, the call in [6], in assay [7], in assay [8], in [18], in [9] and in assay [10] was inactive. In addition, the result in [11], in assay [12], in assay [13], in assay [14], in assay [15] and in [16] was inactive.

By AC50 is commonly meant the concentration at which the activity in the assay is half-maximal. As for `O=[N+]([O-])c1ccc(Oc2ccc(Cl)cc2Cl)cc1`, the molecule was classed as inactive in [1], in assay [2], in assay [3], in assay [4], in [5] and in assay [7]. Also, the molecule was classed as inactive in assay [8], in [19], in assay [10], in assay [11], in assay [12] and in assay [13]. Moreover, the molecule was called inactive in [15] and in assay [16]. In addition, the half-maximal activity concentration (AC50) with MYC, MYC (gene 4609) was 32.8 µM (active); in [6], 50 µM (active); in assay [9], 11.3 µM (active).

Take `CCCCCCCCCCCCCN1CC(C)OC(C)C1` (stereo not drawn): the outcome in assay [1] is “inactive”; in assay [2], “inactive”; in assay [3], “inactive”; in assay [4], “inactive”; in the assay with MYC, MYC (gene 4609) it was “inactive”; in [5], “inactive”. The result in assay [6], in assay [8], in assay [18], in assay [9], in [10] and in [11] was inactive. Besides, the call in assay [12], in assay [13], in assay [15] and in assay [16] was inactive.
